Data: ChEMBL document CHEMBL4808148, “HDAC6 screening dataset using tau-based substrate in an enzymatic assay yields selective inhibitors and activators” (2021)
The whole screen tested about 5,600 compounds, of which about 150 (2.7%) showed an effect of 50% or more. What follows is part of a selection rich in strong results, with near analogues and random picks from the rest.

Each compound was assayed against T1, Protein deacetylase HDAC6 (Homo sapiens) (UniProt Q9UBN7). Conditions: at 10 µM.
T1 sequence (whole entry): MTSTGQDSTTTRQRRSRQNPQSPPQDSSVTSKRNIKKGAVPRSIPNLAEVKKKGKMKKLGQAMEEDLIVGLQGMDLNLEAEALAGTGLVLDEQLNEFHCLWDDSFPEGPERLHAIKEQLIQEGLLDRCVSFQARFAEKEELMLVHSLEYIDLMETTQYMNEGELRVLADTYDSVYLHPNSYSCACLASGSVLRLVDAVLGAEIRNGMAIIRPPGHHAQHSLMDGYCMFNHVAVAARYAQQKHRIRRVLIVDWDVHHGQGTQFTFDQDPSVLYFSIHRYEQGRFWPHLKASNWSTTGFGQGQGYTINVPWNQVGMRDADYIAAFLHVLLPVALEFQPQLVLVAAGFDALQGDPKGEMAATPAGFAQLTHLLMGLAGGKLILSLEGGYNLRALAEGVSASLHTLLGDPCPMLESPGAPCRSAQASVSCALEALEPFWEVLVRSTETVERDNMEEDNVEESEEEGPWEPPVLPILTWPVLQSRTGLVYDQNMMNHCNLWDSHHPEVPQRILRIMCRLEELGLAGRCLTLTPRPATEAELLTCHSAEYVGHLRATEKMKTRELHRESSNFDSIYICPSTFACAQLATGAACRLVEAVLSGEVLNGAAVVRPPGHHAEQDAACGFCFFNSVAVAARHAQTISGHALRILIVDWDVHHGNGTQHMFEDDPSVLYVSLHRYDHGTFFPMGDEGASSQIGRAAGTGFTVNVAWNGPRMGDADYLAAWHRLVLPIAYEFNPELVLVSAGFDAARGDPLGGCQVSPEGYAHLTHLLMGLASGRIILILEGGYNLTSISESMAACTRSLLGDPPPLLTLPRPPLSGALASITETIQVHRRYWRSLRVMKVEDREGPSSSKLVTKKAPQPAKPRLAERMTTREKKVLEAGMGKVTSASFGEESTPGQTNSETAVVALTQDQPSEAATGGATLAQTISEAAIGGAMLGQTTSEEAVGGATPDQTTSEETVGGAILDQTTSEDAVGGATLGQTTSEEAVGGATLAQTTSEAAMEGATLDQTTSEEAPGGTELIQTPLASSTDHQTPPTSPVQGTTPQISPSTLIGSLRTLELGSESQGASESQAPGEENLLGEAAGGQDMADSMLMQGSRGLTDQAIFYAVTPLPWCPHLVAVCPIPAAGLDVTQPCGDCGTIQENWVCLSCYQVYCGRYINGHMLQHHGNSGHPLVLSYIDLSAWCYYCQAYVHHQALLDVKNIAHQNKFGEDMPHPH

SMILES	inhibition
O=c1c(O)c(-c2ccc(O)c(O)c2)oc2cc(O)ccc12	8.31%
Cc1cc(Cl)ccc1OCCCC(=O)NO	87.1%
CNCCCC1(c2ccccc2)OC(C)(C)c2ccccc21 (stereo not given)	-1.2%
O=C(N/N=C/c1ccccc1O)c1ccccc1O	77.3%
C=Cc1c(C)c2cc3nc(c(CC(=O)O)c4[nH]c(cc5nc(cc1[nH]2)C(C)=C5CC)c(C)c4C(=O)O)C(CCC(=O)O)C3C (stereo not given)	8.5%
CC(=O)Nc1ccc(C(=O)Nc2ccccc2N)cc1	0.93%
CN1CCc2c(c3ccccc3n2Cc2ccc(C(=O)NO)cc2)C1	97%
CCCCc1ccc2[nH]c(NC(=O)OC)nc2c1	15.1%
CC(=O)N[C@H](Cc1c[nH]c2ccccc12)C(=O)OCc1cc(C(F)(F)F)cc(C(F)(F)F)c1	-8.38%
O=C(/C=C/c1ccc(O)c(O)c1)O[C@H](Cc1ccc(O)c(O)c1)C(=O)O	3.24%
Cc1ccc(S(=O)(=O)NCc2ccccc2)cc1	-1.3%
Nc1ncccc1-c1nc2ccc(-c3ccccc3)nc2n1-c1ccc(C2(N)CCC2)cc1	0.11%
O=c1c(-c2ccccc2)c1-c1ccccc1	10.5%
CCOC(=O)[C@@]1(CCCCCCOc2ccc(Cl)cc2)CO1	-2.98%
Cc1ccc(-c2ncn(-c3ccc(Nc4nccc(-c5cccc(N6CCOCC6)c5)n4)cc3)n2)cn1	14.5%
CO/N=C1\C[C@@H](C(=O)NC[C@@H](O)c2ccccc2)N(C(=O)c2ccc(-c3ccccc3C)cc2)C1	-5.99%
C/C(=N\NC(=O)C(NC(=O)c1ccccc1)c1n[nH]c(=O)c2ccccc12)c1cccc(Br)c1 (stereo not given)	0.86%
Nc1ccc(S(=O)(=O)Nc2ccccn2)cc1	2.21%
NC(Cn1ccc(=O)n(Cc2ccccc2C(=O)O)c1=O)C(=O)O (stereo not given)	-9.78%
COc1cc(C(C)=O)ccc1O	4.49%
Oc1cc(O)cc(/C=C/c2ccc(O)c(O)c2)c1	74%
CCCCCCCCCCCCCCCC(=O)OC[C@H](COP(=O)([O-])OCC[N+](C)(C)C)OC(=O)CCCCCCCCCCCCCCC	-0.71%

SMILES	inhibition
O=c1c2ccccc2nc2n1CCc1c-2[nH]c2ccccc12	7.17%
Cc1cc(CCCOc2c(C)cc(-c3noc(C(F)(F)F)n3)cc2C)on1	-3.38%
CCCCCCCCCCCCCCCCNc1ccc(C(=O)O)cc1	2.63%
O=C(NC1CCC1)c1ccc(C#Cc2cccc(F)c2)nc1	24.9%
O=C1c2ccccc2C(=O)C1c1ccc(Br)cc1	86.8%
O=C(Nc1ccc2[nH]ccc2c1)c1ccccc1	49.3%
NS(=O)(=O)c1nn2cc(-c3ccccc3)nc2s1	82%
CC/C(=C(\c1ccc(OCCN(C)C)cc1)c1cccc(O)c1)c1ccccc1	-4.47%
Fc1ccc(-c2cncc(CN3CCN(c4cccc5c4OCCO5)CC3)c2)cc1	2%
Cc1cc(C)c(/C=C2\C(=O)Nc3ccccc32)[nH]1	2.33%
COc1cc(/C=C/c2ccc(O)cc2)cc(OC)c1	-1.8%
N#Cc1c(N)nc(SCc2ncc[nH]2)c(C#N)c1-c1ccc(O)cc1	4.89%
COc1ccc(/C=C\c2cc(OC)c(OC)c(OC)c2)cc1O	-2.33%
c1ccc(Cn2c(N3CCNCC3)nc3ccccc32)cc1	-7.7%
O=C(c1ccccc1)c1ccc2n1CCC2C(=O)O (stereo not given)	75.8%
COc1ccc(CNC(=O)Nc2ncc([N+](=O)[O-])s2)cc1	64.8%
Nc1nccc(/C=C/c2ccccc2)n1	96.2%
CCOc1ccc(NC(=S)N2CCC(C(O)(c3ccccc3)c3ccccc3)CC2)cc1	-1.16%
COc1cc2c(=O)c(-c3ccc(O)cc3)coc2cc1O	96.6%
O=C(O)CCCc1ccccc1	-4.8%
COc1ccc(Cl)cc1C(=O)NCCc1ccc(C(=O)O)cc1	-2.67%
O=c1oc2cc(O)ccc2s1	-3.98%

SMILES	inhibition
CC(=O)C1=C(O)C=C2Oc3c(C(C)=O)c(O)c(C)c(O)c3[C@@]2(C)C1=O	-7.8%
NCC(=O)N1C[C@H](NC(=O)c2ccccc2)C[C@H]1C(=O)O	-0.8%
COc1cc(C(=S)N2CCOCC2)cc(OC)c1OC	97.4%
CC(C)[C@@H](N)C(=O)O	1.7%
CCOC(=O)c1ccc(O)cc1	-0.21%
O=C(CCCCCCCn1cc(-c2cccnc2)nn1)Nc1ccccc1-c1ccccc1	-3.08%
CCCCOc1nc(N)c2c(n1)N(Cc1cccc(CN3CCCC3)c1)CC(=O)N2	3.13%
O=C(/C=C/c1ccc(O)cc1)c1ccc(O)cc1O	99.7%
COc1cc(/C=C/c2ccc(OC)cc2OC)cc(OC)c1	19.4%
CCc1c(C(=O)Nc2cc(S(=O)(=O)N(CC)CC)ccc2O)[nH]c(C)c1C(C)=O	-2.94%
C[C@H](NC(=O)/C(C#N)=C/c1ccc(O)c(O)c1)c1ccccc1	20.7%
N=C1NC(=O)/C(=C/c2ccc(O)cc2)S1	14%
O=C1S/C(=C\c2ccc(OCc3cccc(B(O)O)c3)cc2)C(=O)N1Cc1ccc(F)cc1	8.15%
N#CCC1(n2cc(-c3ncnc4[nH]ccc34)cn2)CN(C2CCN(C(=O)c3ccnc(C(F)(F)F)c3F)CC2)C1	-4.32%
N#Cc1cc(F)cc(-c2nc(-c3ccc(F)cn3)no2)c1	42%
Nc1n[nH]c2nc3ccccc3nc12	33.5%
C#C[C@]1(OC(C)=O)CC[C@H]2[C@@H]3CCC4=C/C(=N/O)CC[C@@H]4[C@H]3CC[C@@]21CC	5.83%
Nc1n[nH]c2nnc(-c3c(-c4ccccc4)nn4ccccc34)cc12	1.45%
C=CC(=O)O	0.87%
O=C(Nc1c(-c2cccs2)nc2ccccn12)c1ccc(Cl)cc1	-6.19%
CN(C)Cc1ccc(S(=O)(=O)n2ccc(/C=C/C(=O)NO)c2)cc1	97.8%
COc1ccc(-c2coc3cc(O)ccc3c2=O)cc1	62.6%

SMILES	inhibition
C[C@H](C[C@H](N)C(=O)O)C(=O)O	2.11%
OC(CN1CCNCC1)Cn1c2ccc(Br)cc2c2cc(Br)ccc21 (stereo not given)	-4.75%
O=C1NC(=O)/C(=C/c2cccc(C(F)(F)F)c2)S1	8.21%
CCOC(=O)c1c(C)n(C)c2ccc(O)cc12	0.03%
O=c1c2ccccc2oc2ccccc12	37.9%
O=C(c1cc(C2CC2)on1)N(C1CCCCC1)C1CCCCC1	9.33%
Cc1cc(/C(=C\Nc2ccc(Cl)cc2)C(=O)Nc2ccc(Cl)cc2)on1	-2.63%
Cc1cc(O)c2c(c1)C(=O)c1cccc(O)c1C2=O	6.5%
CC(C)(N)c1nc(-c2ccc(OC(F)(F)F)cc2)c[nH]1	3.83%
COc1ccc([C@@H]2CC(=O)c3c(O)cc(O)cc3O2)cc1O	31.5%
COc1cc(C[C@@H](CO[C@@H]2O[C@H](CO)[C@@H](O)[C@H](O)[C@H]2O)[C@H](CO[C@@H]2O[C@H](CO)[C@@H](O)[C@H](O)[C@H]2O)Cc2ccc(O)c(OC)c2)ccc1O	-3.26%
C=CC(C)(O)CCC=C(C)C (stereo not given)	1.97%
CC/C(=C(\c1ccc(O)cc1)c1ccc(OCCNC)cc1)c1ccccc1	-2.91%
O=C(O)C(O)C(O)C(O)C(O)CO (stereo not given)	-3.09%
COc1cc(C(=O)N(CCC2CCCN2C)C/C(C)=C/c2ccccc2F)cc(OC)c1OC (stereo not given)	-2.86%
O=C(/C=C/c1ccccc1)NCCO	44.6%
O=c1cc(-c2ccc(O)cc2)oc2cc(O)cc(O)c12	66.2%
Cc1ncc(CO)c(/C=N/NC(=O)c2ccncc2)c1O	-0.7%
O=C(Nc1ccc([N+](=O)[O-])cc1Cl)c1cc(Cl)ccc1O	97%
C[C@]12CC[C@H](O)CC1=CCC1C2CC[C@]2(C)C(n3cnc4ccccc43)=CCC12 (stereo not given in full)	10.9%
COc1ccc2nc(NC(=O)Nc3ccccc3)sc2c1	58.2%
COc1cc2nc(N3CCN(C(=O)C4CCCO4)CC3)nc(N)c2cc1OC (stereo not given)	79%

SMILES	inhibition
COC(=O)[C@H](Cc1cccc(C(=N)N)c1)[C@@H](C)NC(=O)c1ccc(-c2cc[n+]([O-])cc2)cc1	-6.46%
CCOc1ccc2nc(S(N)(=O)=O)sc2c1	1.88%
COCCOCCOc1ccc(C2=N[C@@](C)(C(=O)O)CS2)c(O)c1	-6.58%
O=C(Nc1ccncc1)c1cc([N+](=O)[O-])ccc1Cl	-9.26%
O=C(O)Cc1ccc(CCNS(=O)(=O)c2ccc(Cl)cc2)cc1	9.85%
O=C(Nc1ccc([N+](=O)[O-])cc1O)Nc1ccccc1Br	61.6%
CCCC(=O)N1CCCN(c2nc(N)c3cc(OC)c(OC)cc3n2)CC1	15.5%
O=C(NCCO)c1cc(C(=O)NCCO)cc(C(=O)NCCO)c1	-2.63%
CC#C[C@@H](CC(=O)O)c1ccc(OCc2cccc(-c3ccc(C(F)(F)F)cc3)c2)cc1	5.76%
O=C(O)c1cccc(-c2noc(-c3ccccc3F)n2)c1	99.8%
Nc1ncc2c(n1)CC(c1ccco1)CC2=O (stereo not given)	10.6%
COc1ccc(-c2cc(=O)c3c(O)c(OC)c(O)cc3o2)cc1OC	58.5%
O=c1c(O)c(-c2cc(O)c(O)c(O)c2)oc2cc(O)cc(O)c12	6.61%
Cc1ccc(-c2[nH]nc3c2C(c2cccc(O)c2)N(c2ccc(C(=O)O)cc2)C3=O)cc1 (stereo not given)	-3.95%
CC(=O)Oc1ccccc1C(=O)Nc1ccccc1	24.1%
CCCCCCOc1cc2c(cc1N(C)c1ncc(C(=O)O)cn1)C(C)(C)CCC2(C)C	0.82%
c1ccc(-c2n[nH]c3c2oc2ccccc23)cc1	70.2%
Cc1cccc(C)c1NC(=O)/N=C1\CCCN1C	-2.32%
CCOc1cc(OCC)c(C(=O)CCC(=O)O)cc1OCC	-6.02%
c1nc2c(NC3CCCCC3)nc(Nc3ccc(N4CCOCC4)cc3)nc2[nH]1	-4.12%
CSc1cc2c(cc1C(F)(F)F)N(C(=O)Nc1cccnc1)CC2	1.32%
CC(C)=CCC[C@](C)(O)[C@H]1CC[C@]2(C)[C@@H]1[C@H](O)C[C@@H]1[C@@]3(C)CC[C@H](O)C(C)(C)[C@@H]3[C@@H](O)C[C@]12C	-3.01%
